# Experimental data as given in the supplement of paper PMC8728848.
# This is one part of a sample in which the strongest signals are shown more often than they occur.
# B1: CFEM-PPm (Pichia pastoris), F2QPV1 (protein)
# chain: AVATPPACLLACAAEVVKESSDCDALNNIQCICENEGSAIHACLESTCPDGLSSTALQSFEDVCE
# B2: LFA (Limax flavus) (protein)
# chain: MSVLFLAASFLLLASFELVAAQGCPRQDPGDWIVIQRRLNADVNFYRGWADYKHGFGDLRCNFWLGNEKIHQLTSHGRYKLRVEFTFNNKSYFAEYSTFKILGEADKYKLQVGGYSGNAGDALTFHNGMAFSTNDRDNDADSIDCAKVYHGAWWYKTCHESNLNGKWGSKKYGEGLNWKAKTTFTATATSSLLKIKALK
# Assays:
# Assay in all cases: glycan array binding signal (z-score within array); higher = stronger binding
# Details in all cases: glycan notation: IUPAC condensed, linker removed
# [1] = target: Fuc(a1-2)Gal(b1-3)GlcNAc(b1-2)Man(a1-3)[Fuc(a1-2)Gal(b1-3)GlcNAc(b1-2)Man(a1-6)]Man(b1-4)GlcNAc(b1-4)GlcNAc
# Procedure, shortened: (§1)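 The binding signal is a Z-score computed within each array. Data were drawn from 3228 arrays in the Consortium for Functional Glycomics database, restricted to those with a known protein sequence. Scores were averaged over arrays of the same protein sequence at different concentrations or buffers, and over linkers, and negative values can be taken as non-binding.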
# [2] = target: Fuc(a1-2)Gal(b1-4)GlcNAc(b1-3)GalNAc
# Procedure, shortened: as §1
# [3] = target: Fuc(a1-2)[GalNAc(a1-3)]Gal(b1-4)[Fuc(a1-3)]GlcNAc(b1-3)GalNAc
# Procedure, shortened: as §1
# Fuc(a1-3)GlcNAc = target: Fuc(a1-3)GlcNAc
# Procedure, shortened: as §1
# Gal(a1-2)Gal = target: Gal(a1-2)Gal
# Procedure, shortened: as §1
# [4] = target: Gal(a1-3)Gal(b1-3)GlcNAc(b1-2)Man(a1-3)[Gal(a1-3)Gal(b1-3)GlcNAc(b1-2)Man(a1-6)]Man(b1-4)GlcNAc(b1-4)GlcNAc
# Procedure, shortened: as §1
# [5] = target: Gal(a1-3)Gal(b1-3)[Fuc(a1-4)]GlcNAc(b1-2)Man(a1-3)[Gal(a1-3)Gal(b1-3)[Fuc(a1-4)]GlcNAc(b1-2)Man(a1-6)]Man(b1-4)GlcNAc(b1-4)GlcNAc
# Procedure, shortened: as §1
# [6] = target: Gal(a1-3)Gal(b1-4)GlcNAc(b1-3)GalNAc
# Procedure, shortened: as §1
# [7] = target: Gal(a1-3)Gal(b1-4)[Fuc(a1-3)]GlcNAc
# Procedure, shortened: as §1
# Gal(b1-3)Gal = target: Gal(b1-3)Gal
# Procedure, shortened: as §1
# Gal(b1-3)Gal(b1-4)GlcNAc = target: Gal(b1-3)Gal(b1-4)GlcNAc
# Procedure, shortened: as §1
# Gal(b1-3)GalNAc = target: Gal(b1-3)GalNAc
# Procedure, shortened: as §1
# [8] = target: Gal(b1-3)GalNAc(a1-3)[Fuc(a1-2)]Gal(b1-4)Glc
# Procedure, shortened: as §1
# [9] = target: Gal(b1-3)GalNAc(a1-3)[Fuc(a1-2)]Gal(b1-4)GlcNAc
# Procedure, shortened: as §1
# Gal(b1-3)GalNAc(b1-3)Gal = target: Gal(b1-3)GalNAc(b1-3)Gal
# Procedure, shortened: as §1
# [10] = target: Gal(b1-3)GalNAc(b1-4)Gal(b1-4)Glc
# Procedure, shortened: as §1
# [11] = target: Gal(b1-3)GlcNAc(b1-2)[Gal(b1-3)GlcNAc(b1-6)]Man(a1-6)[Gal(b1-3)GlcNAc(b1-2)Man(a1-3)]Man(b1-4)GlcNAc(b1-4)GlcNAc
# Procedure, shortened: as §1
# [12] = target: Gal(b1-3)GlcNAc(b1-3)Gal(b1-4)GlcNAc(b1-2)Man(a1-3)[Gal(b1-3)GlcNAc(b1-3)Gal(b1-4)GlcNAc(b1-2)Man(a1-6)]Man(b1-4)GlcNAc(b1-4)GlcNAc
# Procedure, shortened: as §1
# [13] = target: Gal(b1-3)GlcNAc(b1-3)Gal(b1-4)GlcNAc(b1-6)[Gal(b1-3)GlcNAc(b1-3)]Gal(b1-4)Glc
# Procedure, shortened: as §1
# [14] = target: Gal(b1-3)GlcNAc(b1-6)Gal(b1-4)GlcNAc
# Procedure, shortened: as §1
# [15] = target: Gal(b1-3)[Fuc(a1-4)]GlcNAc(b1-3)Gal(b1-3)[Fuc(a1-4)]GlcNAc
# Procedure, shortened: as §1
# [16] = target: Gal(b1-3)[Neu5Ac(a2-6)]GalNAc
# Procedure, shortened: as §1
# Gal(b1-4)Glc = target: Gal(b1-4)Glc
# Procedure, shortened: as §1
# Gal(b1-4)GlcNAc = target: Gal(b1-4)GlcNAc
# Procedure, shortened: as §1
# [17] = target: Gal(b1-4)GlcNAc(b1-3)Gal(b1-4)GlcNAc(b1-2)Man(a1-3)[Gal(b1-4)GlcNAc(b1-3)Gal(b1-4)GlcNAc(b1-2)Man(a1-6)]Man(b1-4)GlcNAc(b1-4)GlcNAc
# Procedure, shortened: as §1
# [18] = target: Gal(b1-4)GlcNAc(b1-3)Gal(b1-4)GlcNAc(b1-2)Man(a1-3)[Gal(b1-4)GlcNAc(b1-3)Gal(b1-4)GlcNAc(b1-2)Man(a1-6)]Man(b1-4)GlcNAc(b1-4)[Fuc(a1-6)]GlcNAc
# Procedure, shortened: as §1
# [19] = target: Gal(b1-4)GlcNAc(b1-3)Gal(b1-4)GlcNAc(b1-3)Gal(b1-4)GlcNAc(b1-3)Gal(b1-4)GlcNAc(b1-2)Man(a1-3)[Gal(b1-4)GlcNAc(b1-3)Gal(b1-4)GlcNAc(b1-3)Gal(b1-4)GlcNAc(b1-3)Gal(b1-4)GlcNAc(b1-2)Man(a1-6)]Man(b1-4)GlcNAc(b1-4)GlcNAc
# Procedure, shortened: as §1
# [20] = target: Gal(b1-4)GlcNAc(b1-3)Gal(b1-4)GlcNAc(b1-3)Gal(b1-4)GlcNAc(b1-3)Gal(b1-4)GlcNAc(b1-3)Gal(b1-4)GlcNAc(b1-2)Man(a1-3)[Gal(b1-4)GlcNAc(b1-3)Gal(b1-4)GlcNAc(b1-3)Gal(b1-4)GlcNAc(b1-3)Gal(b1-4)GlcNAc(b1-3)Gal(b1-4)GlcNAc(b1-2)Man(a1-6)]Man(b1-4)GlcNAc(b1-4)[Fuc(a1-6)]GlcNAc
# Procedure, shortened: as §1
# [21] = target: Gal(b1-4)GlcNAc(b1-6)[Gal(b1-3)]GalNAc
# Procedure, shortened: as §1
# [22] = target: Gal3S(b1-3)[Fuc(a1-4)]GlcNAc
# Procedure, shortened: as §1
# [23] = target: GlcNAc(b1-3)[GlcNAc(b1-4)][GlcNAc(b1-6)]GlcNAc
# Procedure, shortened: as §1
# [24] = target: GlcNAc(b1-4)GlcNAc(b1-4)GlcNAc(b1-4)GlcNAc(b1-4)GlcNAc
# Procedure, shortened: as §1
# [25] = target: GlcNAc(b1-4)GlcNAc(b1-4)GlcNAc(b1-4)GlcNAc(b1-4)GlcNAc(b1-4)GlcNAc
# Procedure, shortened: as §1
# [26] = target: Man(a1-3)[Man(a1-6)]Man(a1-6)[Man(a1-2)Man(a1-3)]Man(b1-4)GlcNAc(b1-4)GlcNAc
# Procedure, shortened: as §1
# [27] = target: Man(a1-3)[Man(a1-6)]Man(b1-4)GlcNAc(b1-4)[Fuc(a1-6)]GlcNAc
# Procedure, shortened: as §1
# MurNAc(b1-4)GlcNAc = target: MurNAc(b1-4)GlcNAc
# Procedure, shortened: as §1
# [28] = target: Neu5Ac(a2-3)Gal(b1-3)GalNAc(b1-4)[Neu5Ac(a2-8)Neu5Ac(a2-3)]Gal(b1-4)Glc
# Procedure, shortened: as §1
# [29] = target: Neu5Ac(a2-3)Gal(b1-3)GlcNAc(b1-3)Gal(b1-3)GlcNAc
# Procedure, shortened: as §1
# [30] = target: Neu5Ac(a2-3)Gal(b1-4)GlcNAc(b1-3)Gal(b1-3)GlcNAc
# Procedure, shortened: as §1
# [31] = target: Neu5Ac(a2-3)Gal(b1-4)GlcNAc(b1-3)Gal(b1-4)GlcNAc(b1-2)Man(a1-3)[Neu5Ac(a2-3)Gal(b1-4)GlcNAc(b1-3)Gal(b1-4)GlcNAc(b1-2)Man(a1-6)]Man(b1-4)GlcNAc(b1-4)GlcNAc
# Procedure, shortened: as §1
# [32] = target: Neu5Ac(a2-3)Gal(b1-4)GlcNAc(b1-3)Gal(b1-4)GlcNAc(b1-3)Gal(b1-4)GlcNAc(b1-2)Man(a1-3)[Neu5Ac(a2-3)Gal(b1-4)GlcNAc(b1-3)Gal(b1-4)GlcNAc(b1-3)Gal(b1-4)GlcNAc(b1-2)Man(a1-6)]GalNAc
# Procedure, shortened: as §1
# [33] = target: Neu5Ac(a2-3)[GalNAc(b1-4)]Gal(b1-4)GlcNAc
# Procedure, shortened: as §1
# [34] = target: Neu5Ac(a2-3)[Neu5Ac(a2-6)]GalNAc
# Procedure, shortened: as §1
# [35] = target: Neu5Ac(a2-6)Gal(b1-4)GlcNAc
# Procedure, shortened: as §1
# [36] = target: Neu5Ac(a2-6)Gal(b1-4)GlcNAc(b1-3)Gal(b1-4)GlcNAc(b1-3)[Neu5Ac(a2-6)Gal(b1-4)GlcNAc(b1-3)Gal(b1-4)GlcNAc(b1-6)]GalNAc
# Procedure, shortened: as §1
# Neu5Ac(a2-6)GalNAc = target: Neu5Ac(a2-6)GalNAc
# Procedure, shortened: as §1
# [37] = target: Neu5Ac(a2-8)Neu5Ac(a2-3)Gal(b1-3)GalNAc(b1-4)[Neu5Ac(a2-3)]Gal(b1-4)Glc
# Procedure, shortened: as §1
# [38] = target: Neu5Ac(a2-8)Neu5Ac(a2-8)Neu5Ac(a2-3)[Gal(b1-3)GalNAc(b1-4)]Gal(b1-4)Glc
# Procedure, shortened: as §1
# [39] = target: Neu5Ac(a2-8)Neu5Ac(a2-8)Neu5Ac(a2-3)[GalNAc(b1-4)]Gal(b1-4)Glc
# Procedure, shortened: as §1
# Neu5Ac(b2-6)GalNAc = target: Neu5Ac(b2-6)GalNAc
# Procedure, shortened: as §1
# [40] = target: Neu5Ac9Ac(a2-3)Gal(b1-3)GlcNAc
# Procedure, shortened: as §1
# [41] = target: Neu5Gc(a2-3)Gal(b1-4)GlcNAc(b1-3)Gal(b1-4)GlcNAc(b1-2)Man(a1-3)[Neu5Gc(a2-3)Gal(b1-4)GlcNAc(b1-3)Gal(b1-4)GlcNAc(b1-2)Man(a1-6)]Man(b1-4)GlcNAc(b1-4)GlcNAc
# Procedure, shortened: as §1
# [42] = target: Neu5Gc(a2-3)Gal(b1-4)[Fuc(a1-3)]GlcNAc
# Procedure, shortened: as §1
# [43] = target: Neu5Gc(a2-8)Neu5Gc(a2-3)Gal(b1-4)GlcNAc(b1-3)Gal(b1-4)GlcNAc
# Procedure, shortened: as §1
binder,measurement,setting,value
B1,glycan array binding signal (z-score),[1],-0.289
same,glycan array binding signal (z-score),[2],1.77
same,glycan array binding signal (z-score),[3],3.4
same,glycan array binding signal (z-score),Fuc(a1-3)GlcNAc,-0.301
same,glycan array binding signal (z-score),Gal(a1-2)Gal,-0.447
same,glycan array binding signal (z-score),[4],0.425
same,glycan array binding signal (z-score),[5],-0.006
same,glycan array binding signal (z-score),[6],-0.284
same,glycan array binding signal (z-score),[7],-0.203
same,glycan array binding signal (z-score),Gal(b1-3)Gal,5.41
same,glycan array binding signal (z-score),Gal(b1-3)Gal(b1-4)GlcNAc,6.22
same,glycan array binding signal (z-score),Gal(b1-3)GalNAc,3.57
same,glycan array binding signal (z-score),[8],0.271
same,glycan array binding signal (z-score),[9],0.224
same,glycan array binding signal (z-score),Gal(b1-3)GalNAc(b1-3)Gal,5.7
same,glycan array binding signal (z-score),[10],14.7
same,glycan array binding signal (z-score),[11],-0.203
same,glycan array binding signal (z-score),[12],-0.305
same,glycan array binding signal (z-score),[13],-0.017
same,glycan array binding signal (z-score),[14],-0.102
same,glycan array binding signal (z-score),[15],-0.034
same,glycan array binding signal (z-score),[16],7.18
same,glycan array binding signal (z-score),Gal(b1-4)Glc,-0.356
same,glycan array binding signal (z-score),Gal(b1-4)GlcNAc,-0.105
same,glycan array binding signal (z-score),[17],1.53
same,glycan array binding signal (z-score),[18],-0.026
same,glycan array binding signal (z-score),[19],-0.09
same,glycan array binding signal (z-score),[20],-0.233
same,glycan array binding signal (z-score),[21],1.67
same,glycan array binding signal (z-score),[22],-0.262
B2,glycan array binding signal (z-score),[23],-0.405
same,glycan array binding signal (z-score),[24],2.87
same,glycan array binding signal (z-score),[25],5.81
same,glycan array binding signal (z-score),[26],3.26
same,glycan array binding signal (z-score),[27],0.24
same,glycan array binding signal (z-score),MurNAc(b1-4)GlcNAc,-0.363
same,glycan array binding signal (z-score),[28],-0.184
same,glycan array binding signal (z-score),[29],-0.139
same,glycan array binding signal (z-score),[30],-0.206
same,glycan array binding signal (z-score),[31],2.77
same,glycan array binding signal (z-score),[32],4.29
same,glycan array binding signal (z-score),[33],0.019
same,glycan array binding signal (z-score),[34],1.01
same,glycan array binding signal (z-score),[35],-0.176
same,glycan array binding signal (z-score),[36],2.5
same,glycan array binding signal (z-score),Neu5Ac(a2-6)GalNAc,-0.345
same,glycan array binding signal (z-score),[37],-0.229
same,glycan array binding signal (z-score),[38],-0.353
same,glycan array binding signal (z-score),[39],0.236
same,glycan array binding signal (z-score),Neu5Ac(b2-6)GalNAc,-0.284
same,glycan array binding signal (z-score),[40],-0.339
same,glycan array binding signal (z-score),[41],-0.166
same,glycan array binding signal (z-score),[42],-0.306
same,glycan array binding signal (z-score),[43],-0.237
